Measured values published in the supplement of paper PMC11732987, “Enantioselective OTUD7B fragment discovery through chemoproteomics screening and high-throughput optimisation” (Communications Chemistry, 2025).

Assays:
Assay in all cases: log2 ratio of Biotin-Ahx-Ub-VS probe labelling (fragment/DMSO); higher = less target engagement (more negative = stronger competition), active = hit call of the paper (q ≤ 0.05, log2 ratio ≤ -1)
Details in all cases: compound concentration: 200 uM; treatment time: 3 h
USP42 = target: T1, USP42 (UniProt Q9H9J4)
T1 sequence (whole entry): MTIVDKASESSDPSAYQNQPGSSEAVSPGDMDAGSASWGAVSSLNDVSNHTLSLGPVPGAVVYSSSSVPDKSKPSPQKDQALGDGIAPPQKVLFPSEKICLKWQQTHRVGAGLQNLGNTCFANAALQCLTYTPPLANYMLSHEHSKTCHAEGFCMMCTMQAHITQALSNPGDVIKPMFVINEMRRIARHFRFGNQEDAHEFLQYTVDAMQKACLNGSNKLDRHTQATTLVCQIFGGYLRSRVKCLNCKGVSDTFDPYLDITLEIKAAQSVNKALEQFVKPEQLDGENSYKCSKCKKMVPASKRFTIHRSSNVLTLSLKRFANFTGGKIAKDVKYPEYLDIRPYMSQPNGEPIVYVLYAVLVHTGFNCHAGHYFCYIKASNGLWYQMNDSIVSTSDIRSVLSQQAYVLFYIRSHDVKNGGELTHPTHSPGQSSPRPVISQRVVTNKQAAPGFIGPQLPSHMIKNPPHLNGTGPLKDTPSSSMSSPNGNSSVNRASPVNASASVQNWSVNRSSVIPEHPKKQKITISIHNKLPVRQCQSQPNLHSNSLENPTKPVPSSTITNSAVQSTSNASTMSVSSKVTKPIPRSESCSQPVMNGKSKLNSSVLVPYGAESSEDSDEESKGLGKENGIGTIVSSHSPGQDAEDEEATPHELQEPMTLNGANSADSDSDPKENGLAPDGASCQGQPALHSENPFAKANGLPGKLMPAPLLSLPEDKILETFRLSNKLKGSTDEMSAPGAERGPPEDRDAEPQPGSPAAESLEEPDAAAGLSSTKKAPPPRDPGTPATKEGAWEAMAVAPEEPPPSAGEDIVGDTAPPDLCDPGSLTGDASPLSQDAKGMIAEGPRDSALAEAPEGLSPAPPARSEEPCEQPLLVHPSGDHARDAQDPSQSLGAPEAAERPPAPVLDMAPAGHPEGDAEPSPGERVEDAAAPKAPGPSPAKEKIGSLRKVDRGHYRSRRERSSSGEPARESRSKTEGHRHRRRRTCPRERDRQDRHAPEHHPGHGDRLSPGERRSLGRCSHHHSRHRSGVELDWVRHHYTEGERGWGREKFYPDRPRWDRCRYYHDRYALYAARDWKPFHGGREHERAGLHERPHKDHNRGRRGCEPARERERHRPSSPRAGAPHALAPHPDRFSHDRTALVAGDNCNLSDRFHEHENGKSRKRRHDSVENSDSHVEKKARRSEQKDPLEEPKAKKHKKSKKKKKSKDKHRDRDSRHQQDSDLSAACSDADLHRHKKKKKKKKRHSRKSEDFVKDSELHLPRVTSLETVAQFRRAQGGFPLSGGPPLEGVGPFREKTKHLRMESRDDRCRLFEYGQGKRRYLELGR
Outline: (§1)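 Triplicate samples of HEK293T lysate, 495 µg each, received fragment at 200 µM or vehicle for 3 h, followed by Biotin-Ahx-Ub-VS (0.5 µM final) for 1 h. After NeutrAvidin enrichment of labelled DUBs and LysC/trypsin digestion, peptides were run by diaPASEF LC-MS/MS. The values are average log2 fragment/vehicle ratios from global-median-normalised Spectronaut label-free quantities, tested by unpaired t-test on proteins having ≥2 unique peptides.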

USP46 = USP46 (UniProt P62068)
Outline: as §1

USP47 = target: T2, USP47 (UniProt Q96K76)
T2 sequence (whole entry): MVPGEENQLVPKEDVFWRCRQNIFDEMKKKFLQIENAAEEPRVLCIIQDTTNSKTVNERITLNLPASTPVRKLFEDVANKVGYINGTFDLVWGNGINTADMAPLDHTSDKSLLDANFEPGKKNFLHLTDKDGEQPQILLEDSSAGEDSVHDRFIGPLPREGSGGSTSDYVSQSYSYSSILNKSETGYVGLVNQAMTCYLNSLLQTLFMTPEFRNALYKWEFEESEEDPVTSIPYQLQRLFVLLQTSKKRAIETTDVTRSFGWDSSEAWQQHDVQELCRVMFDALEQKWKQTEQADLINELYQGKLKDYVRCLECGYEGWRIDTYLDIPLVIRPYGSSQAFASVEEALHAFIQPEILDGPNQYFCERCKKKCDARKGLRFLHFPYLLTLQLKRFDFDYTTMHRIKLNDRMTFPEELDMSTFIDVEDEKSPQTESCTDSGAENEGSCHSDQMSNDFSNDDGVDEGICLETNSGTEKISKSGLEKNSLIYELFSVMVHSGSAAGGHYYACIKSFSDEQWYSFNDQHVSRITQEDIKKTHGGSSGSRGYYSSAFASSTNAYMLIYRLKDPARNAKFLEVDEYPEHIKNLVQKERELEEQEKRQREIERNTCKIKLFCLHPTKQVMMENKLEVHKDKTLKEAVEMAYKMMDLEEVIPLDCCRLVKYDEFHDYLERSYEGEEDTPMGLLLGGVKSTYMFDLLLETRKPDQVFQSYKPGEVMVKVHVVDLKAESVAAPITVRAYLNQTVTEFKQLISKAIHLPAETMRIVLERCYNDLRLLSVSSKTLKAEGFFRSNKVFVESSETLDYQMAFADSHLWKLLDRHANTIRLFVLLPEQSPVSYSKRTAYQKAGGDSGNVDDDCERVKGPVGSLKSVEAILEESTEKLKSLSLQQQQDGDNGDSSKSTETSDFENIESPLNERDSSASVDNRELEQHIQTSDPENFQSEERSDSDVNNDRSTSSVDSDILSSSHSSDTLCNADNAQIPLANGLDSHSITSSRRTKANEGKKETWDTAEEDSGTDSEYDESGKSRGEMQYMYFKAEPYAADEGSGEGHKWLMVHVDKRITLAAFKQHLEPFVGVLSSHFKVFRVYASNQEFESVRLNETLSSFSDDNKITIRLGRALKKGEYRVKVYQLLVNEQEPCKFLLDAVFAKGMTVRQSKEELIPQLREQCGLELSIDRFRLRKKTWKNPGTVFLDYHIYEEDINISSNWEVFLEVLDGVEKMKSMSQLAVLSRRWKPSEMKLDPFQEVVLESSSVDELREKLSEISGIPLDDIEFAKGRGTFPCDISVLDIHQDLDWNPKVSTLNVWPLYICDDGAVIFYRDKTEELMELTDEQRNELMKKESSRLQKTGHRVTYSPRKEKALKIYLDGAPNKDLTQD
Outline: as §1

USP48 = target: T3, USP48 (UniProt Q86UV5)
T3 sequence (whole entry): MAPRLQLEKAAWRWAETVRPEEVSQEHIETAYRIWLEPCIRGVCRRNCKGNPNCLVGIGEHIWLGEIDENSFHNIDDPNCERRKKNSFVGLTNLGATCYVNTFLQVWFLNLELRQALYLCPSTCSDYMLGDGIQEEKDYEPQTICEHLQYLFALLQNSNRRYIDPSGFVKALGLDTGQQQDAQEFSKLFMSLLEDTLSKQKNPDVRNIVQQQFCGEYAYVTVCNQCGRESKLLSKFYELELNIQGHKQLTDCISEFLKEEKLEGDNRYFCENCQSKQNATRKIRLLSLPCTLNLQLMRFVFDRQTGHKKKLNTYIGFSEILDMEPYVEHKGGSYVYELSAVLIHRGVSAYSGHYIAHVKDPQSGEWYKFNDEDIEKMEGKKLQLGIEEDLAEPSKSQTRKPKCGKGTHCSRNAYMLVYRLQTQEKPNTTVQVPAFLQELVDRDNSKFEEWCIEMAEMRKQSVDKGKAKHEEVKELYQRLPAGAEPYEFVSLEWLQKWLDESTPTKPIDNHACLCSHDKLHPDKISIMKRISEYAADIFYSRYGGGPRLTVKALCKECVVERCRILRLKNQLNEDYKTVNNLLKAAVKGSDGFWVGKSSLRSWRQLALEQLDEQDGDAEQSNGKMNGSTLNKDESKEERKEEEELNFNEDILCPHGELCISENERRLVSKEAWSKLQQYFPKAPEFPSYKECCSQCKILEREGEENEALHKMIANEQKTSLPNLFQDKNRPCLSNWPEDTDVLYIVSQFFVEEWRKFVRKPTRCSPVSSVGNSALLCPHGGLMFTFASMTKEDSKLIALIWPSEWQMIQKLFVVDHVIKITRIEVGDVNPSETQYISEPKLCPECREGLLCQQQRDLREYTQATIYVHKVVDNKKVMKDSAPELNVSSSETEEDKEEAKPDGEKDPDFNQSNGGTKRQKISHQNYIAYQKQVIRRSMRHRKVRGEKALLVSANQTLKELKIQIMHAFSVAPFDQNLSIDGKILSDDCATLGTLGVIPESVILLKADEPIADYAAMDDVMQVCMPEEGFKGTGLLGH
Outline: as §1

USP5 = target: T4, USP5 (UniProt P45974)
T4 sequence (whole entry): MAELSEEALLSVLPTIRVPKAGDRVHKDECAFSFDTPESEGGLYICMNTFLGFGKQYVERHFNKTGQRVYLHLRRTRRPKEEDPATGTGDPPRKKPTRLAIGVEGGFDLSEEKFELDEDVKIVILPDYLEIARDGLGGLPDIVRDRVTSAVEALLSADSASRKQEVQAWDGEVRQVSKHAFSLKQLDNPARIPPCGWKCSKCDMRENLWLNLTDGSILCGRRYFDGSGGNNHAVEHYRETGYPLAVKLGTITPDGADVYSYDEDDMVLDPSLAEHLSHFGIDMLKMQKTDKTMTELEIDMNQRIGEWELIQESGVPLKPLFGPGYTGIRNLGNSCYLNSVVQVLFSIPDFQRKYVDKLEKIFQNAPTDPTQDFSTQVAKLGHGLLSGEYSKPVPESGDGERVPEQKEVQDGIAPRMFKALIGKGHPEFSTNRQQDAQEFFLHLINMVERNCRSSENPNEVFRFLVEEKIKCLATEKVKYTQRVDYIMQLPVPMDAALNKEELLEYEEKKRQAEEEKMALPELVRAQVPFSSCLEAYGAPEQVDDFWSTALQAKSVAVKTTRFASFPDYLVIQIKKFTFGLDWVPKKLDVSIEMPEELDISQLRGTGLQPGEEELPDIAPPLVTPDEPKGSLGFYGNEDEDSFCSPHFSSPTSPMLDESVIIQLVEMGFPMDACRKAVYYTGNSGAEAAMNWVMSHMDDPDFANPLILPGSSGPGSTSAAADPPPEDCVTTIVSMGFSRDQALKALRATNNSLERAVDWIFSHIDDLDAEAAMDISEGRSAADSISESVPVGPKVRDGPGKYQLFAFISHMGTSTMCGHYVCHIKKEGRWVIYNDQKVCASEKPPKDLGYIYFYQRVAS
Outline: as §1

USP54 = USP54 (UniProt Q70EL1)
Outline: as §1

USP7 = USP7 (UniProt Q93009)
Outline: as §1

USP8 = target: T5, USP8 (UniProt P40818)
T5 sequence (whole entry): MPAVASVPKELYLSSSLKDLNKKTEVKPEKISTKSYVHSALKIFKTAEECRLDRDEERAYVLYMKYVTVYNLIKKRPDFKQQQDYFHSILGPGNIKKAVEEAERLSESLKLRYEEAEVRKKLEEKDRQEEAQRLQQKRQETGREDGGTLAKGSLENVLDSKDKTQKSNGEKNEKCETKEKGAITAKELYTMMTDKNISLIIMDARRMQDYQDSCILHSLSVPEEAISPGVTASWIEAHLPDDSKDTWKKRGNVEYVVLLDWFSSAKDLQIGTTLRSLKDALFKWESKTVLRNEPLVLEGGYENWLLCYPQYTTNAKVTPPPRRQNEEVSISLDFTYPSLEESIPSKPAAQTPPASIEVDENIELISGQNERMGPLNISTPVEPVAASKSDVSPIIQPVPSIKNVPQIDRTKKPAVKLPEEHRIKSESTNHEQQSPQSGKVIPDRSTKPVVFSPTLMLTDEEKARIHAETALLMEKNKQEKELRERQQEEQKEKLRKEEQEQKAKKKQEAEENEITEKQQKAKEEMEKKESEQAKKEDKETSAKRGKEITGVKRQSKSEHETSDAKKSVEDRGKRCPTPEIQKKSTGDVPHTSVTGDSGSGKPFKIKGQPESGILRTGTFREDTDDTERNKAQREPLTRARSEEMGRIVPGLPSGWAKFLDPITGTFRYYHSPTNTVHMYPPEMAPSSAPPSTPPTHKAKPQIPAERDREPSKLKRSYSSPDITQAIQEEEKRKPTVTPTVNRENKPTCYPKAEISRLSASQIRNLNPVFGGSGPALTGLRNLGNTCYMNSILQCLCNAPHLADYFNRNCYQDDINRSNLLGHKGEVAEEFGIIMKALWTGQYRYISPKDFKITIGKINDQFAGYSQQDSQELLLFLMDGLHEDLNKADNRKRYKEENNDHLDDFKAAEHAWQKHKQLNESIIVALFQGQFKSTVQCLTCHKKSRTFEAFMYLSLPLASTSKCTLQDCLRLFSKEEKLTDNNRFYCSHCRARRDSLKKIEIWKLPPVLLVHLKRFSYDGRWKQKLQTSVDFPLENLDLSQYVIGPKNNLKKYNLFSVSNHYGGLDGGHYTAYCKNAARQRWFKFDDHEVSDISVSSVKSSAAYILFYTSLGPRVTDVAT
Outline: as §1

USP9X = USP9X (UniProt Q93008)
Outline: as §1

UniProt O00487 = target: UniProt O00487
Outline: as §1

Measured: log2 ratio of Biotin-Ahx-Ub-VS probe labelling

Sequence of USP7 (Q93009 whole entry, looked up): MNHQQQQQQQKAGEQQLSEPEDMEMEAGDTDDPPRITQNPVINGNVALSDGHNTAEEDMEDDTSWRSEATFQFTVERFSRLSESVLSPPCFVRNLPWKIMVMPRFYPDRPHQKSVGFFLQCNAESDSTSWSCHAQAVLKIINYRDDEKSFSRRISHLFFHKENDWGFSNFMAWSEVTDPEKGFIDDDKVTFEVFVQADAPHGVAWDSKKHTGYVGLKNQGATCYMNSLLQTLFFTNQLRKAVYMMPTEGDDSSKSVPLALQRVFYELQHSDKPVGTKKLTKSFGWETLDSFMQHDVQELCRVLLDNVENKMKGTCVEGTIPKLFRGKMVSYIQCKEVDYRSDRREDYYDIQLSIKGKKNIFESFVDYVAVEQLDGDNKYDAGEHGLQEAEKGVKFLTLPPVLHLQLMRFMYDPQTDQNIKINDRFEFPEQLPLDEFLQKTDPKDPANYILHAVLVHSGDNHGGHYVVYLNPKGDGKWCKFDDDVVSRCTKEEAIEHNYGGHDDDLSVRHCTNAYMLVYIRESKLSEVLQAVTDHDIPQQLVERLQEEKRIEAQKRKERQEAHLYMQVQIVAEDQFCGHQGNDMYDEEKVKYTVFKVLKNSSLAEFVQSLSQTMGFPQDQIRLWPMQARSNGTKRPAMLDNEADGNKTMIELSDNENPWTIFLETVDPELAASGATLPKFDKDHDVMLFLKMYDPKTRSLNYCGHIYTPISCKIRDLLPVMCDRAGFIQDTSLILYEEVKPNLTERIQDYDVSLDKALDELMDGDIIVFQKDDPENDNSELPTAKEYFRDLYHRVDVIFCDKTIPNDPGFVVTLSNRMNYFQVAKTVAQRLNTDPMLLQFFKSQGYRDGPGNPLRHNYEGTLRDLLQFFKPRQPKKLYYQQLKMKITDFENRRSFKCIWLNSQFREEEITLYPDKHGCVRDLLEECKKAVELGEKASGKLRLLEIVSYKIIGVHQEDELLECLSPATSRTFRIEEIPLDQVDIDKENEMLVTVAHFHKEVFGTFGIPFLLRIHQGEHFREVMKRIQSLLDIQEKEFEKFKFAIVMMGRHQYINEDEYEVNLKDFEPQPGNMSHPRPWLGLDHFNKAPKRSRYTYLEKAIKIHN
Sequence of UniProt O00487 (O00487 whole entry): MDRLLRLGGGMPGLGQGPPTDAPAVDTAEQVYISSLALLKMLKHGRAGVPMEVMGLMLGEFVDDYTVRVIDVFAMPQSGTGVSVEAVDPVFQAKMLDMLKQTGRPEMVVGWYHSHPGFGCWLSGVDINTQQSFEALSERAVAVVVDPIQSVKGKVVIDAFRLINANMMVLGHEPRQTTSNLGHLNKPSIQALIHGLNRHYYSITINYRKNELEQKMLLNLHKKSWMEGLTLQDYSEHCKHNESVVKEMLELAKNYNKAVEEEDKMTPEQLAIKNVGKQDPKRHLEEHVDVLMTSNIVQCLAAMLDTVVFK
Sequence of USP54 (Q70EL1 whole entry): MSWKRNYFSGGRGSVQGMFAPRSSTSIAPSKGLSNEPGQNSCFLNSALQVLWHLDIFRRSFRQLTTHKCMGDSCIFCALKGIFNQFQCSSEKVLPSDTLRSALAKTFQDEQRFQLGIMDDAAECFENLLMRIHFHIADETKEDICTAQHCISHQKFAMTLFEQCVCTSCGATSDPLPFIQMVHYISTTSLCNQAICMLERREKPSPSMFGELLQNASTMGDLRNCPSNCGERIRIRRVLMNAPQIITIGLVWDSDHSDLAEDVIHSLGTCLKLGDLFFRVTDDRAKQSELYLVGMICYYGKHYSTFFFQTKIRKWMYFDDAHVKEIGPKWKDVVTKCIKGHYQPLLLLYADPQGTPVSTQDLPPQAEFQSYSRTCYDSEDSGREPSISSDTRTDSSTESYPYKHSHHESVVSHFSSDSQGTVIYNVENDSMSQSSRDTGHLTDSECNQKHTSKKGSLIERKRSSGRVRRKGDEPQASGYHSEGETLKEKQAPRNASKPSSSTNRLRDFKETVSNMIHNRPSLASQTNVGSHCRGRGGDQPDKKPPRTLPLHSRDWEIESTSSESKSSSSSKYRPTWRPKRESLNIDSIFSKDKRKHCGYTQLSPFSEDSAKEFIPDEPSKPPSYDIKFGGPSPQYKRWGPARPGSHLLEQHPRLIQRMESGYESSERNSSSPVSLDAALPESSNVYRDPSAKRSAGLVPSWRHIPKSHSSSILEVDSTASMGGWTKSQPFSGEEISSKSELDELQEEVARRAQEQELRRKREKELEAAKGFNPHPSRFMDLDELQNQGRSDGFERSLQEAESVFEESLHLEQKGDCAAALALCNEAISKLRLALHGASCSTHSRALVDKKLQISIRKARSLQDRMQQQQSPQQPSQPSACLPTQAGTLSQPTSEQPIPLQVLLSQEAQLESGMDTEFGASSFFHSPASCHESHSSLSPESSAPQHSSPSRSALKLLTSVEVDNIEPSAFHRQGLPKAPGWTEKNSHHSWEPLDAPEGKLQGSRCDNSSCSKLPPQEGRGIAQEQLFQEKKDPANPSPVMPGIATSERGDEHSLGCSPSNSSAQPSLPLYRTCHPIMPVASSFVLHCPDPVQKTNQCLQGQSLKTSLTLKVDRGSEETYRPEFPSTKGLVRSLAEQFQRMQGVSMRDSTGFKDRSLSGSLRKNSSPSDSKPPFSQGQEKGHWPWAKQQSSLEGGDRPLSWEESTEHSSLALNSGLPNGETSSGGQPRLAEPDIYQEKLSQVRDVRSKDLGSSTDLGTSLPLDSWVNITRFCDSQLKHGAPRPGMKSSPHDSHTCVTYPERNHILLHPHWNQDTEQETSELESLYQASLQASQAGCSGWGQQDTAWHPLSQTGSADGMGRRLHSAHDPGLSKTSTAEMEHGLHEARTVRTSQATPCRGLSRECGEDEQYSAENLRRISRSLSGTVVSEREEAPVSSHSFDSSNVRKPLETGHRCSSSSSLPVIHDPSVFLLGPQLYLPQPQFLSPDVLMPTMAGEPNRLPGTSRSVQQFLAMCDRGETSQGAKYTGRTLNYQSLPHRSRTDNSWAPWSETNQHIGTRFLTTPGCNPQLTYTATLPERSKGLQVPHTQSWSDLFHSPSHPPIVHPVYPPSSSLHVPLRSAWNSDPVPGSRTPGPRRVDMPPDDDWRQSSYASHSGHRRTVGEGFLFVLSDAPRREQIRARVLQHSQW
Sequence of USP46 (P62068 whole entry): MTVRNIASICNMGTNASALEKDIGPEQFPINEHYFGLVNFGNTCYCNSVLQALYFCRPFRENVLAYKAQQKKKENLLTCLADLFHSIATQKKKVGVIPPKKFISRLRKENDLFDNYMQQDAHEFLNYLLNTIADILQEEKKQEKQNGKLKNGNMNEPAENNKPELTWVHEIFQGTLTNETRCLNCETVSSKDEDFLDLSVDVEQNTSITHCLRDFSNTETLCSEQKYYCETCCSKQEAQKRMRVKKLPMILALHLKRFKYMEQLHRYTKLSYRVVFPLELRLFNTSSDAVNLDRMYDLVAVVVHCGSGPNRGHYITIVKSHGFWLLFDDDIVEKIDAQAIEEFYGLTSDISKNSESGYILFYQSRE

NS(=O)(=O)c1ccc(Cl)c(NC(=O)CCl)c1
inactive: USP42 0.0225 | USP46 -0.123 | USP47 -0.247 | USP48 -0.536 | USP5 0.233 | USP54 -0.00214 | USP7 -0.207 | USP8 -0.125 | USP9X -0.31 | UniProt O00487 -0.0819
